Consider nine compounds from PubChem BioAssay (NCATS).

Results filed as inconclusive are left out. Values without a mark were called inactive. Activity calls are given as the source filed them. Calls follow the shape of the dose curve; as a rule, active = well fitted cell-killing curve with a large enough effect; inconclusive = small, poorly fitted or top-dose-only effect, or effect the other way; inactive = no such curve, though single readings can be large or run the other way.
Potency is read from the fitted curve at half-maximal effect.

The nature of this test: Viability qHTS for spleen associated tyrosine kinase inhibitor (SYKi) drug resistant MV4-11 cells (AID 1963824). Also: nearly all actives have a fitted effect of over 35% in size. The note with it: SYKi-resistant MV4-11 viability, CellTiter-Glo, 72 h; series mostly up to 45 µM; viability, % of control: at the top concentration. In a few lines:
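CellTiter-Glo luminescence, read 10 min after reagent addition, reports viability after a 72 hr compound exposure. Cells are an MV4-11 line made resistant to SYK inhibition, seeded at 500 per well onto compound-containing plates.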
Background: In qHTS, concentration-response curves come from the screen itself.
On to `CC(=O)NC(C(=O)O[C@H]1CCC(C)(C)[C@@H]2CC=C3C(=O)OCC3(O)[C@@]12C)C(C)C` (some centres undefined), for which the Potency was 3600 nM (active). As for `CC(C)(C)n1nc(Cc2cccc([N+](=O)[O-])c2)c2c(N)ncnc21`, the Potency was 5170 nM (active).

Regarding `CNS(=O)(=O)Nc1nccc(Cc2c(C)c3ccc(Oc4ncccn4)cc3oc2=O)c1F`, the Potency is 590 nM (active). Still for that read-out and setting: under `CC(C)C[C@@H]1NC(=O)[C@@H]2C[C@@]34C[C@@H]5[C@@]6(C)CCCC(C)(C)C6CC[C@@]5(C)N(c5ccccc53)[C@H]4N2C1=O` (some centres undefined) stands 448 nM (active); under `CC(=O)O[C@@H]1CC2C(/C=C(\C)C(=O)[C@@]3(O)C[C@@H](C)[C@H](OC(=O)c4ccccc4)C3/C=C/1C)C2(C)C` (some centres undefined), 10000 nM (active).

As for `Cn1c2ccc(NC(=O)c3ccccc3)cc2c(=O)n2nc(C(=O)O)cc12`, the “viability, % of control” value is 99.7% [at 17.3 µM]. Regarding `CCCC(Nc1nc(-c2ccc(NC(=O)NCC)c(OC)c2)ncc1C)c1cccnc1` (centres undefined), the Potency is 130 nM (active). The same measure, in the same setting: under `CC(=O)NC(C)c1cnc(-c2cnc(Oc3ccc(OC(C)C)cc3)s2)s1` (centres undefined) stands 10300 nM (active); under `CN(C(=O)CNC(=O)/C=C/c1cccc(Cl)c1)C1CCS(=O)(=O)CC1`, 468 nM (active).
